Laboratory results reported in PubChem BioAssay.
Active and inactive are the calls of the source.

Legend:
[1] = optical density shifts of acrAB sulA E. coli – strain DRC41, OD650, 48 h, E. coli filamentation inducer project, primary screen (AID 1152); details: higher = more signal, called active from +8 up or from −8 down;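 also: E. coli MC1000 strain DRC41 lacking acrAB efflux pump and sulA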
[2] = probe aLefty1 binding on compound microarray – biochemical, small-molecule microarray, 635/667 nm fluorescence, primary screen (AID 1153); details: higher = more signal;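 also: score merges spot fluorescence with signal-to-noise ratio from the scanned slide images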
[3] = plasmodial surface anion channel blockers, osmotic lysis – cell-based, P. falciparum Indochina, OD700, 1 h, primary screen (AID 1154); details: P. falciparum Indochina infected RBC osmotic lysis, higher = more signal, called active from +8 up or from −8 down
[4] = plasmodial surface anion channel blockers, osmotic lysis – cell-based, P. falciparum Indochina, OD700, 2 h, primary screen (AID 1155);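 also: lysis reports solute entry through the parasite surface anion channel PSAC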; details: P. falciparum Indochina infected erythrocytes, higher = more signal, called active from +8 up or from −8 down
[5] = changes in parasitized red cell lysis, either direction – P. falciparum Indochina, OD700, 3 h, PSAC antagonist project, primary screen (AID 1156); details: P. falciparum-infected erythrocytes, osmotic lysis, higher = more signal, called active from +8 up or from −8 down
[6] = plasmodial surface anion channel blockers, osmotic lysis – cell-based, P. falciparum Indochina, OD700, 18 h, primary screen (AID 1157); details: P. falciparum Indochina infected erythrocytes, osmotic lysis OD700, 18 h; higher = more signal, called active from +8 up or from −8 down
[7] = S6 kinase pathway phospho-S6 level changes – cell-based, A549, cytoblot, luminescence, serum-stimulated, primary screen (AID 1158); details: 5 h, higher = more signal;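 also: serum-stimulated A549 lung adenocarcinoma cells; signal is phosphorylated S6 detected by cytoblot immunostaining with HRP secondary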
[8] = target: NADPH oxidase 2 (Homo sapiens) (UniProt P04839); experiment: compounds shifting NOX2 Amplex Red fluorescence – cell-based, HEK293-NOX2, PMA-stimulated, NOX inhibitor project, primary screen (AID 1159); details: 45 min, higher = more signal, called active from +8 up or from −8 down; also: test concentration not given here
Sequence of NADPH oxidase 2 (Homo sapiens) (P04839 whole entry, looked up): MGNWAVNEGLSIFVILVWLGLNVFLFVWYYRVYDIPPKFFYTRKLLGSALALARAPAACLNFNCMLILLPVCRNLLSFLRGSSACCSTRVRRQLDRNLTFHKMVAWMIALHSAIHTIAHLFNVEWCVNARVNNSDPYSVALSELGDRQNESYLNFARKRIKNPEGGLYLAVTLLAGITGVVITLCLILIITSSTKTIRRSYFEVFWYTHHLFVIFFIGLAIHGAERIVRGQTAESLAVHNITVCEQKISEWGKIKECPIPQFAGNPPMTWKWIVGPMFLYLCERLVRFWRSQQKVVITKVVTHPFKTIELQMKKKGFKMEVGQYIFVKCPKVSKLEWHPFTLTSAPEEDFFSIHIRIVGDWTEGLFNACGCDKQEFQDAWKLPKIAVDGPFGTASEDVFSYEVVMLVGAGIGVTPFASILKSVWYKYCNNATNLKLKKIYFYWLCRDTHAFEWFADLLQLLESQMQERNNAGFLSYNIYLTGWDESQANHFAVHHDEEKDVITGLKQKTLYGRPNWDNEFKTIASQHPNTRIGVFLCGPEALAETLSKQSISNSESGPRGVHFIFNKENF

[9] = target: NADPH oxidase 4 (Homo sapiens) (UniProt Q9NPH5); experiment: compounds shifting NOX4 Amplex Red fluorescence – cell-based, HEK293-NOX4, tetracycline-induced, NOX inhibitor project, primary screen (AID 1160); details: HEK293-NOX4, Amplex Red H2O2 fluorescence, 45 min; higher = more signal, called active from +8 up or from −8 down
Sequence of NADPH oxidase 4 (Homo sapiens) (Q9NPH5 whole entry, looked up): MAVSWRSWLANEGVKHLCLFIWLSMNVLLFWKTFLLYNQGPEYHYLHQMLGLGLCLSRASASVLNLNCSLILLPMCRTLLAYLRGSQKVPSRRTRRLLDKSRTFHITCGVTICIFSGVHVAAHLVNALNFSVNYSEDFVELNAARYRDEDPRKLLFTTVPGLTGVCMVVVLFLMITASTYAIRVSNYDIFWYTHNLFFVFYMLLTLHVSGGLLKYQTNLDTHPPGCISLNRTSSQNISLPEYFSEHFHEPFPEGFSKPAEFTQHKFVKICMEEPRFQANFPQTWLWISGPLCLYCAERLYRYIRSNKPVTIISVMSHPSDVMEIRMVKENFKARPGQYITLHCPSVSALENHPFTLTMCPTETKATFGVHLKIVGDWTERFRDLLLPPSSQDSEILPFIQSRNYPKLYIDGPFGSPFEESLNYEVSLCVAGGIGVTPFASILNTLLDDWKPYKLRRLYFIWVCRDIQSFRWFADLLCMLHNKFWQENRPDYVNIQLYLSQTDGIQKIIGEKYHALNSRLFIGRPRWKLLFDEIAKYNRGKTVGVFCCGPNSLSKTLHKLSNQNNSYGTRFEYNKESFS

[10] = target: NADPH oxidase 5 (Homo sapiens) (UniProt Q96PH1); experiment: compounds shifting NOX5 Amplex Red fluorescence – cell-based, HEK293-NOX5, NOX inhibitor project, primary screen (AID 1161); details: HEK293-NOX5, ionomycin, 45 min, higher = more signal
Sequence of NADPH oxidase 5 (Homo sapiens) (Q96PH1 whole entry, looked up): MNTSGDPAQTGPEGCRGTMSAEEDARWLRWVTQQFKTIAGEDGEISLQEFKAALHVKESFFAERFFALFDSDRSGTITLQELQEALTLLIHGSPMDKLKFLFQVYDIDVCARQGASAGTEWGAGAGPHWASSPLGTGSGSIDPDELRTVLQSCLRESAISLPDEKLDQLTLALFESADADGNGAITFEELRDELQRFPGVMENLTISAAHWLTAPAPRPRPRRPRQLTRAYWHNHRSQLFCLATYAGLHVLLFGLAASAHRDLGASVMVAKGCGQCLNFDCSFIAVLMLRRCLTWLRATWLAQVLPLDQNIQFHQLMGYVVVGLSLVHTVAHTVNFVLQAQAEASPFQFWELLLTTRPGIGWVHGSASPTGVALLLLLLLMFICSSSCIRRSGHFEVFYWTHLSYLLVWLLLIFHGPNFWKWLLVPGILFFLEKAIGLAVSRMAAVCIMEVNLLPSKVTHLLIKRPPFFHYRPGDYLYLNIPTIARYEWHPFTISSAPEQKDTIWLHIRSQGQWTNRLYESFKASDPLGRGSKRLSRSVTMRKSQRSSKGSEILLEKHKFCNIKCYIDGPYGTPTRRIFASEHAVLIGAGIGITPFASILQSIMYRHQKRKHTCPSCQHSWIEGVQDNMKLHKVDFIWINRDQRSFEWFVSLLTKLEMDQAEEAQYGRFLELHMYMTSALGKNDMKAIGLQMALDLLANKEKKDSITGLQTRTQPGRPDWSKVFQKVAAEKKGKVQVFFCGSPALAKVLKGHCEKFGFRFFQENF

[11] = compound effects on lung adenocarcinoma cell viability – A549, calcein-AM fluorescence, 48 h, basal, profiling panel (AID 1162); details: higher = more signal; also: test concentration not given here
[12] = compound effects on differentiated 3T3-L1 adipocyte viability – cell-based, 3T3-L1 adipocytes, calcein-AM fluorescence, 48 h, basal, profiling panel (AID 1163); details: 3T3-L1 adipocytes viability, higher = more signal; also: test concentration not given here
[13] = compound effects on hepatocellular carcinoma cell viability – HepG2, calcein-AM fluorescence, 48 h, basal, profiling panel (AID 1164); details: higher = more signal; also: test concentration not given here
[14] = compound effects on multiple myeloma cell viability – MM1S, calcein-AM fluorescence, 48 h, basal, profiling panel (AID 1165); details: higher = more signal;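 also: viability of MM1S multiple myeloma cells under basal unstimulated conditions; test concentration not given here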
[15] = calcein-AM signal in unstimulated myeloma cells – cell-based, calcein-AM fluorescence, 48 h, PK04 Diversity Set, profiling panel (AID 1166); details: RPMI8226 myeloma viability, higher = more signal;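 also: cells grown under basal conditions without added stimulus; test concentration not given here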
[16] = JC-1 mitochondrial signal, unstimulated HepG2 cells – cell-based, JC-1 fluorescence, 24 h, 100 nL compound, profiling panel (AID 1167); details: HepG2 mitochondrial potential, higher = more signal; also: test concentration not given here
[17] = JC-1 mitochondrial signal, unstimulated adipocytes – cell-based, JC-1 fluorescence, 3T3-L1 adipocytes, 24 h, 100 nL compound, profiling panel (AID 1168); details: JC-1 mitochondrial fluorescence, higher = more signal, called active from +8 up or from −8 down; also: test concentration not given here
[18] = JC-1 mitochondrial signal, unstimulated myeloma cells – cell-based, JC-1 fluorescence, RPMI8226, 24 h, 100 nL compound, profiling panel (AID 1169); details: JC-1 mitochondrial potential fluorescence, higher = more signal; also: test concentration not given here
[19] = JC-1 mitochondrial signal, unstimulated MM1S myeloma – cell-based, JC-1 fluorescence, 24 h, 100 nL compound, profiling panel (AID 1170); details: MM1S mitochondrial potential, higher = more signal; also: test concentration not given here
[20] = resazurin metabolic signal in A549 cells – cell-based, resazurin fluorescence, 24 h, PK04 Diversity Set, profiling panel (AID 1171); details: A549 viability, higher = more signal, called active from +8 up or from −8 down; also: test concentration not given here

Structure (SMILES)	z-score [1]	composite z-score [2]	z-score [3]	z-score [4]	z-score [5]	z-score [6]	z-score [7]	z-score [8]	z-score [9]	z-score [10]	z-score [11]	z-score [12]	z-score [13]	z-score [14]	z-score [15]	z-score [16]	z-score [17]	z-score [18]	z-score [19]	z-score [20]
CC(C)C[C@H]1NC(=O)[C@@]23C(=O)N[C@@H](Cc4ccccc4)C2[C@H](C)[C@@]2(C)O[C@H]2C3/C=C/C/C=C\CNC(=O)[C@@H]2CCCN2C1=O (stereo not given in full)	-1.09 (inactive)	-0.0544	0.0869 (inactive)	-0.26 (inactive)	-0.875 (inactive)	-0.234 (inactive)	0.0247	0.708 (inactive)	1.29 (inactive)	0.968	0.0246	-0.0768	-0.54	-1.41	-0.531	-0.831	0.244 (inactive)	0.868	-0.391	-0.659 (inactive)
COCCOC(=O)N1C(=O)[C@@]2(c3cc(C#Cc4ccc(OC)cc4)ccc31)[C@H](C(=O)N1CCCCCCC1)[C@H]1C(=O)O[C@H](c3ccccc3)[C@H](c3ccccc3)N1[C@@H]2c1ccccc1OCCO	0.0696 (inactive)	2.74	0.688 (inactive)	1.36 (inactive)	0.286 (inactive)	1.07 (inactive)	-0.17	0.0983 (inactive)	-0.0381 (inactive)	0.724	-0.198	1.05	0.383	-0.197	-0.417	0.617	3.29 (inactive)	-0.16	-0.845	0.122 (inactive)
C=CC[C@@]12N=C(c3ccc(OCCCO)cc3)O[C@@H]1c1ccccc1N(Cc1ccccc1)C2=O	1.04 (inactive)	1.47	31.3 (active)	28.1 (active)	3.1 (inactive)	2.31 (inactive)	-0.0677	-0.812 (inactive)	-0.091 (inactive)	-1.59	-0.395	0.555	-1.48	-3.4	-4.23	0.394	2.91 (inactive)	-1.25	-0.934	-1.1 (inactive)
CCOC(=O)C1=CC[C@@H](c2ccccc2)N(S(=O)(=O)C[Si](C)(C)C)[C@H]1c1ccccc1	-2.2 (inactive)	0.0437	2.05 (inactive)	1.83 (inactive)	0.0192 (inactive)	0.999 (inactive)	-0.692	0.324 (inactive)	-1.26 (inactive)	0.839	-0.96	0.147	0.0425	0.0106	0.242	-1.37	-0.479 (inactive)	-0.687	-0.667	0.946 (inactive)
CCc1cccc(NC(=O)O[C@H]2[C@H](OC(=O)Nc3ccc4c(c3)OCO4)[C@H](OC(=O)Nc3ccc4c(c3)OCO4)[C@@H](OC)O[C@@H]2CO)c1	-0.128 (inactive)	0.349	18.2 (active)	2.63 (inactive)	1.73 (inactive)	1.18 (inactive)	0.921	-3.43 (inactive)	-1.11 (inactive)	-1.65	-1.45	1.16	-1.35	-2.42	-2.17	-1.56	0.248 (inactive)	-1.15	-1.18	-2.33 (inactive)
CC[C@H](C)C(=O)O[C@H]1CC[C@]2(C)C3=C(CCC2C1(C)C)[C@]1(C)CC[C@H]([C@H](C)CCCC(C)C)[C@@]1(C)CC3 (stereo not given in full)	2.16 (inactive)	-0.142	-0.223 (inactive)	-0.121 (inactive)	-0.589 (inactive)	-0.136 (inactive)	0.231	-0.371 (inactive)	-0.0141 (inactive)	-0.162	1.18	0.265	0.469	0.223	-1.06	2.01	-0.959 (inactive)	-0.509	0.628	0.809 (inactive)
C=C(CC1([C@@H](NP(=O)(c2ccccc2)c2ccccc2)[C@H]2C[C@@H]2CCN(C(=O)OCC)S(=O)(=O)c2ccc(C)cc2)CC1)c1ccccc1	-1.42 (inactive)	0.723	2.02 (inactive)	0.939 (inactive)	2.36 (inactive)	1.28 (inactive)	0.603	0.464 (inactive)	-1.66 (inactive)	-3.34	-2.02	1.2	-1.12	-0.798	-3.89	4.8	-1.47 (inactive)	-0.699	-1.09	0.789 (inactive)
C#CCN=C(N)N	0.0764 (inactive)	-0.214	0.269 (inactive)	0.347 (inactive)	-0.765 (inactive)	-0.0065 (inactive)	-0.871	0.059 (inactive)	0.217 (inactive)	-0.0927	-0.268	-0.677	0.527	0.67	0.381	-0.794	0.268 (inactive)	-0.574	-0.922	0.0116 (inactive)
C=C(CCCC)C(=O)CC[C@H](OC(C)=O)c1ccccc1OCCO	0.0371 (inactive)	0.149	5.66 (inactive)	-0.686 (inactive)	2.15 (inactive)	-1.83 (inactive)	1.68	-1.56 (inactive)	-0.397 (inactive)	-2.19	-0.655	1.66	-0.713	-3.29	-2.91	0.103	0.98 (inactive)	-0.706	0.346	-1.24 (inactive)
